CHX counter = affects cycloheximide protein synthesis inhibition readout, counter-screen; max response, %; cell reporter, cycloheximide protein synthesis inhibition counterscreen; hit rate 12% among 300,000; in the data active means max response mostly above about 13%, no sharp cut-off; inactive means mostly below about 14%; further: read at 38.3 µM for the half of the compounds with a filed dose
Pf growth 96h = inhibits malaria parasite growth, 96 h | hit rate 6.9% among 320,000 | P. falciparum luciferase reporter growth, 96 h | Potency, µM (series often up to 28.7 µM), most hits filed as inhibitors
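Luminescence readout: decreased luciferase signal marks inhibited growth of reporter-expressing P. falciparum in infected red cells (2% hematocrit, 0.05% parasitemia final), exposed to compound two generations (96 h, 37 C, 5% CO2).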
Pf growth 48h = P. falciparum growth inhibition at 48 hours (one generation). Potency, µM (series often up to 28.7 µM), hits mostly inhibitors. P. falciparum luciferase growth in erythrocytes, 48 h. hit rate 5.9% among 310,000. AID 504832
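Here the parasites carry a stable luciferase gene and grow inside erythrocytes in Albumax-based RPMI medium with compound for one erythrocytic cycle. Activity is scored as loss of luminescent signal.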
NS1 function inh = blocks influenza NS1 protein function; hit rate 0.4% among 270,000; AID 2326; Potency, µM (highest dose often 46.1 µM); calls by dose curve; further: actives are rising curves; nearly all actives have a fitted effect of over 50% in size
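Recovery from NS1-induced slow growth read by OD600 in budding yeast switched to galactose assay medium (pH 6.0, -URA) at 1:100 dilution. Compound 23 nl per well; the matching strain lacking NS1 serves as control.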
Shiga inhibitor = Shiga toxin inhibition; Vero cells, Shiga toxin protein synthesis inhibition reporter; inhibition, % at 38.7 µM; hit rate 9.2% among 290,000; in the data active means inhibition mostly above about 28%, no sharp cut-off; inactive means mostly below about 43%
FBPA Giardia inh = Giardia lamblia aldolase inhibition | AID 2451 | purified Giardia FBPA | Potency, µM (series often up to 59.6 µM), usual class: inhibitors | hit rate 0.71% among 290,000; further: nearly all actives have a fitted effect of over 55% in size
Target sequence (A8B2U2 whole entry, looked up): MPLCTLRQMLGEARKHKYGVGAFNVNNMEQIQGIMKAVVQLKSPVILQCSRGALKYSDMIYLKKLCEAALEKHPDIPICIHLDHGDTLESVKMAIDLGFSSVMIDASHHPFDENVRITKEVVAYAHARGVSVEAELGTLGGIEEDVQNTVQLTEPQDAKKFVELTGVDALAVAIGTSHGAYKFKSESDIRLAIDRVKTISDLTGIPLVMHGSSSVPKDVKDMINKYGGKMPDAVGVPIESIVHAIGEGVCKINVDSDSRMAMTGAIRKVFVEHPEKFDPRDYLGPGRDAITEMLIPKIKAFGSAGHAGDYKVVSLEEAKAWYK
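40 nM FBPA preincubated 10 min at RT with compound (up to 57.5 uM final), then substrate plus GAPDH/TPI/NAD/arsenate coupling and diaphorase/resazurin added. Fluorescence read after 20 min at RT, 525/598 nm.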
Large screens that a line does not name were inactive; ! = not active in a repeat. An excerpt weighted towards active compounds, which were near 21% of everything screened. Unless noted, the call rests on the fitted dose curve; in most records, active means well fitted curve in the direction sought with a large enough effect; inconclusive means small, poorly fitted or top-dose-only effect, or another doubt; inactive means no such curve, though single readings can be large; an effect the other way counts as inactive or inconclusive.

O=C1c2ccccc2NC(c2ccc(-c3cccc(F)c3)o2)N1O (stereo not given)	none (no result: CHX counter, NS1 function inh, Shiga inhibitor, FBPA Giardia inh)
O=C(Nc1ccccc1C(=O)N1CCCCCC1)c1cccc([N+](=O)[O-])c1	none (no result: FBPA Giardia inh)
COc1ccc(C/C(C)=N/NC(=S)Nc2ccccc2F)cc1	CHX counter 54, NS1 function inh inconclusive, Shiga inhibitor 91, FBPA Giardia inh inconclusive
COc1c(C)cc(C(=O)C2CCCN(C(=O)c3snnc3C)C2)cc1C (stereo not given)	Pf growth 96h inconclusive
O=C(Nc1ccc(N2CCOCC2)c(Cl)c1)c1c(F)c(F)c(F)c(F)c1F	none
COC(=O)C1=C(C)N(CC2CC2)C(=NCc2cc(OC)c(OC)c(OC)c2)N[C@H]1c1ccccc1	Pf growth 96h 11.7µM!
O=C(C[n+]1cccc(CNC(=O)c2ccc(OC(F)F)cc2)c1)Nc1ccc(SC(F)F)cc1	Pf growth 96h 0.17µM, Pf growth 48h 1.7µM
CC1CCCCN1Cc1c(O)ccc2c(=O)c(-c3ccc(Cl)cc3)coc12 (stereo not given)	CHX counter 29.7, Pf growth 48h 10.4µM
Nc1nnc(SCC(=O)NNC(=O)c2ccc(F)cc2)s1	none (no result: CHX counter, NS1 function inh, Shiga inhibitor, FBPA Giardia inh)
O=C(c1cccc(Br)c1)c1cn(-c2ccccc2)nc1C(=O)c1ccccc1	Pf growth 96h inconclusive, Pf growth 48h 4.7µM
CCC(=O)Nc1nc(C)c(C(=O)NC2CCCCC2)s1	Pf growth 96h inconclusive, Pf growth 48h 3.7µM
COc1ccc(-c2ncncc2-c2csc(C)n2)c(O)c1OC	none (no result: Pf growth 96h)
COc1ccc(OC)c(NC(=O)Nc2ccc3c(c2)OCO3)c1	CHX counter 15, Shiga inhibitor 56
CC(=O)Nc1ccccc1NC(=O)C/C(C)=N/NC(=O)c1ccncc1	none
N#CCCN1CCCc2cc(N=Nc3ccc(C(F)(F)F)cc3)ccc21	CHX counter 43.2, Shiga inhibitor 60.8
Oc1sc(C=Nc2ccccc2)c2ccccc12	CHX counter 68, Pf growth 96h inconclusive, Shiga inhibitor 80
Cc1ccc(-n2nnnc2SC(C)C(=O)Nc2ccc(Cl)cn2)cc1 (stereo not given)	Pf growth 96h 9.3µM, Pf growth 48h inconclusive
O=C(Nc1nc2ccc(Cl)cc2s1)[C@@H]1CCCN1C(=O)c1cccs1	CHX counter 82.1, Pf growth 96h inconclusive, Shiga inhibitor 80.5
O=C1C2=CC[C@H]3C(=O)N(C[C@@H]4CCCO4)C(=O)[C@@H]3[C@@H]2[C@H](O)[C@@H]2O[C@H]12	none (no result: CHX counter, Pf growth 96h, Pf growth 48h, NS1 function inh, Shiga inhibitor)
N#CCN1C(=O)C2CCCN2c2ccc(S(=O)(=O)N3CCOCC3)cc21 (stereo not given)	Pf growth 48h inconclusive
COc1cccc(NC(=O)c2oc3ccccc3c2NC(=O)C2CC2)c1	Pf growth 96h inconclusive, Pf growth 48h inconclusive (no result: FBPA Giardia inh)
O=[N+]([O-])c1cccc(/C=N\NC2=CS(=O)(=O)C=C2)c1	none (no result: CHX counter, Pf growth 96h, Pf growth 48h, Shiga inhibitor, FBPA Giardia inh)
Cc1ccc(C)c(N2CCN(c3cnn(-c4nc5ccccc5s4)c(=O)c3Cl)CC2)c1	CHX counter 64.5, Shiga inhibitor 137.8
COc1ccc2c(=O)c3c(=O)n(Cc4ccco4)c(-c4ccc(C)cc4)nc3oc2c1	Pf growth 48h inconclusive
O=C(O)Cn1c(=O)oc2cc(S(=O)(=O)NC3CCCCC3)ccc21	none (no result: CHX counter, Pf growth 96h, Pf growth 48h, Shiga inhibitor, FBPA Giardia inh)
COc1ccc(C(=O)N2CCC3(CCN(Cc4cc(C(F)(F)F)cc(C(F)(F)F)c4)CC3)CC2)cc1	none (no result: CHX counter, Pf growth 96h, Pf growth 48h, NS1 function inh, Shiga inhibitor)
Cc1ccc(C)c(NC(=S)N2CCC(NC(=O)c3ccco3)CC2)c1	none
Cc1ccc(C(=O)N2CCN(c3ccccc3)CC2)cc1C	CHX counter 27, Shiga inhibitor 43 (no result: Pf growth 96h)
COC(=O)C/C=C/[C@@H](C)[C@@H](/C=N/OC[C@@H](C)[C@H](OCc1ccccc1)C(C)C)NS(=O)(=O)c1ccc(C)cc1	Pf growth 96h 9.3µM, Pf growth 48h 13µM
COc1ccc(-c2oc(/N=C/N3CCOCC3)c(C#N)c2-c2ccc(OC)cc2)cc1	Pf growth 48h 6.6µM (no result: Pf growth 96h)
O=C1CC(c2ccco2)CC(O)=C1C=NCC1NCCc2ccccc21 (stereo not given)	Pf growth 48h 10µM
Cc1ccc(-c2[nH][nH]c(=O)c(=O)c2N=Nc2ccccc2)cc1	none
COc1cc(NC(=O)C2=C(C)OCCS2)c(Cl)cc1C(=O)NCCN(C)C	Pf growth 96h inconclusive
O=C(O)c1ccccc1Nc1ccccc1	none (no result: CHX counter, Shiga inhibitor)
Cc1cccc(C(CC(=O)N2CCCCC2)c2ccccc2)c1O (stereo not given)	none
CCOc1ccc(OCc2cccc(C(=O)N3CCCC3)c2)cc1	CHX counter 87, Shiga inhibitor 139 (no result: Pf growth 96h)
C/C(=N/O)c1ccc2c(c1)OCCOCCOc1cc(/C(C)=N/O)ccc1OCCOCCO2	Pf growth 96h 13µM, Pf growth 48h inconclusive
